# Laboratory results as given in PMC8384837, “Expanding the binding specificity for RNA recognition by a PUF domain”.
# Where a chain is given by its changes, count along the chain named.
# Columns and labels:
# Assay in all cases: yeast three-hybrid, YBZ-1, SC-Leu-His + 0.5 mM 3-AT, 4 days
# Conditions in all cases: tags: N-Gal4 AD-HA kept; label: inside an RPR1-promoter hybrid RNA with tandem MS2 sites; ssRNA
# PUM1 PUF domain R5-EYG = PUM1 PUF domain R5-EYG (Homo sapiens, UniProt Q14671 828-1176, C1007E;R1008Y;Q1011G)
# Outline: (§1)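 The interaction score is the log change in variant frequency from input to selection. Scores were computed in log2 with a pseudocount of 1 for absent variants, using Illumina sequencing of PCR-amplified repeat regions. The input came from four days on SC-Leu and the selection from four days on SC-Leu-His + 0.5 mM 3-AT. The cells were strain YBZ-1 (LexA–MS2 coat fusion, HIS3 reporter) co-expressing Pumilio-1 PUF domain libraries and matching RNA elements from a centromeric plasmid.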
# PUM1 PUF domain R5-RDG = PUM1 PUF domain R5-RDG (Homo sapiens, UniProt Q14671 828-1176, C1007R;R1008D;Q1011G)
# Outline: as §1
# PUM1 PUF domain R5-KRQ = PUM1 PUF domain R5-KRQ (Homo sapiens, UniProt Q14671 828-1176, C1007K)
# Outline: as §1
# PUM1 PUF domain R5-GRN = PUM1 PUF domain R5-GRN (Homo sapiens, UniProt Q14671 828-1176, C1007G;Q1011N)
# Outline: as §1
# PUM1 PUF domain R5-PRQ = PUM1 PUF domain R5-PRQ (Homo sapiens, UniProt Q14671 828-1176, C1007P)
# Outline: as §1
# PUM1 PUF domain R6-AFE = molecular target: T1, PUM1 PUF domain R6-AFE (Homo sapiens, UniProt Q14671 828-1176, N1043A;Y1044F;Q1047E)
# T1 sequence: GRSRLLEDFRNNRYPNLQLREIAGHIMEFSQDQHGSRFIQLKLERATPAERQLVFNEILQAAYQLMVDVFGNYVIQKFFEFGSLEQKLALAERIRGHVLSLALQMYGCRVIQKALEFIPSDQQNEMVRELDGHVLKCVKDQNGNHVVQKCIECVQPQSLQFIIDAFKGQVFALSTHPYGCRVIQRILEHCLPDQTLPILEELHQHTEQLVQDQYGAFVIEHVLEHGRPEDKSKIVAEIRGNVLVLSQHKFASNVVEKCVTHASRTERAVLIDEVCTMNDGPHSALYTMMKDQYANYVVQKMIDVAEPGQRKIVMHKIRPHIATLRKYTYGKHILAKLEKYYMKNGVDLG
# Outline: as §1
# PUM1 PUF domain R8-RGW = PUM1 PUF domain R8-RGW (Homo sapiens, UniProt Q14671 828-1176, N1122R;Y1123G;Q1126W)
# Outline: as §1
# PUM1 PUF domain R6-HWL = molecular target: T2, PUM1 PUF domain R6-HWL (Homo sapiens, UniProt Q14671 828-1176, N1043H;Y1044W;Q1047L)
# T2 sequence: T1 sequence with A216H, F217W, E220L
# Outline: as §1
# PUM1 PUF domain R5-TRF = PUM1 PUF domain R5-TRF (Homo sapiens, UniProt Q14671 828-1176, C1007T;Q1011F)
# Outline: as §1
# PUM1 PUF domain R3-GRL = PUM1 PUF domain R3-GRL (Homo sapiens, UniProt Q14671 828-1176, C935G;Q939L)
# Outline: as §1
# PUM1 PUF domain R3-ACR = PUM1 PUF domain R3-ACR (Homo sapiens, UniProt Q14671 828-1176, C935A;R936C;Q939R)
# Outline: as §1
# PUM1 PUF domain R4-EYA = PUM1 PUF domain R4-EYA (Homo sapiens, UniProt Q14671 828-1176, N971E;H972Y;Q975A)
# Outline: as §1
# PUM1 PUF domain R2-SWP = PUM1 PUF domain R2-SWP (Homo sapiens, UniProt Q14671 828-1176, N899S;Y900W;Q903P)
# Outline: as §1
# PUM1 PUF domain R7-RTM = PUM1 PUF domain R7-RTM (Homo sapiens, UniProt Q14671 828-1176, S1079R;N1080T;E1083M)
# Outline: as §1
# PUM1 PUF domain R1-IRR = PUM1 PUF domain R1-IRR (Homo sapiens, UniProt Q14671 828-1176, S863I;Q867R)
# Outline: as §1
# PUM1 PUF domain R3-IWM = PUM1 PUF domain R3-IWM (Homo sapiens, UniProt Q14671 828-1176, C935I;R936W;Q939M)
# Outline: as §1
sequence,measurement,setting,value
GGCUAGAACUAGUGGAUCCCCCGGCGCCCGGCGGCUCGAGCCCGGGUAAGUGUGAAUAGUCUGCAUGCCGCCGGGCGCCAUGCCUGCAGGUCGACUCUAGAAAACAUG,binding signal,PUM1 PUF domain R5-EYG,4.35 log2 enrichment (interaction score)
same,binding signal,PUM1 PUF domain R5-RDG,2.49 log2 enrichment (interaction score)
same,binding signal,PUM1 PUF domain R5-KRQ,0.49 log2 enrichment (interaction score)
same,binding signal,PUM1 PUF domain R5-GRN,2.92 log2 enrichment (interaction score)
GGCUAGAACUAGUGGAUCCCCCGGCGCCCGGCGGCUCGAGCCCGGGUAAGUGUAAAUAGUCUGCAUGCCGCCGGGCGCCAUGCCUGCAGGUCGACUCUAGAAAACAUG,binding signal,PUM1 PUF domain R5-PRQ,3.84 log2 enrichment (interaction score)
same,binding signal,PUM1 PUF domain R6-AFE,1.28 log2 enrichment (interaction score)
same,binding signal,PUM1 PUF domain R5-KRQ,2.89 log2 enrichment (interaction score)
same,binding signal,PUM1 PUF domain R8-RGW,2.47 log2 enrichment (interaction score)
same,binding signal,PUM1 PUF domain R6-HWL,6.48 log2 enrichment (interaction score)
same,binding signal,PUM1 PUF domain R5-TRF,3.08 log2 enrichment (interaction score)
same,binding signal,PUM1 PUF domain R3-GRL,2.71 log2 enrichment (interaction score)
same,binding signal,PUM1 PUF domain R3-ACR,0.84 log2 enrichment (interaction score)
same,binding signal,PUM1 PUF domain R5-GRN,3.37 log2 enrichment (interaction score)
same,binding signal,PUM1 PUF domain R4-EYA,2.34 log2 enrichment (interaction score)
GGCUAGAACUAGUGGAUCCCCCGGCGCCCGGCGGCUCGAGCCCGGGUAAGUGUAAAGAGUCUGCAUGCCGCCGGGCGCCAUGCCUGCAGGUCGACUCUAGAAAACAUG,binding signal,PUM1 PUF domain R2-SWP,7.17 log2 enrichment (interaction score)
GGCUAGAACUAGUGGAUCCCCCGGCGCCCGGCGGCUCGAGCCCGGGUAAGUUUAAAUAGUCUGCAUGCCGCCGGGCGCCAUGCCUGCAGGUCGACUCUAGAAAACAUG,binding signal,PUM1 PUF domain R7-RTM,2.58 log2 enrichment (interaction score)
GGCUAGAACUAGUGGAUCCCCCGGCGCCCGGCGGCUCGAGCCCGGGUAAGUGUAAAUCGUCUGCAUGCCGCCGGGCGCCAUGCCUGCAGGUCGACUCUAGAAAACAUG,binding signal,PUM1 PUF domain R1-IRR,2.25 log2 enrichment (interaction score)
GGCUAGAACUAGUGGAUCCCCCGGCGCCCGGCGGCUCGAGCCCGGGUAAGUGUACAUAGUCUGCAUGCCGCCGGGCGCCAUGCCUGCAGGUCGACUCUAGAAAACAUG,binding signal,PUM1 PUF domain R4-EYA,0.75 log2 enrichment (interaction score)
GGCUAGAACUAGUGGAUCCCCCGGCGCCCGGCGGCUCGAGCCCGGGUAAGUGUAAGUAGUCUGCAUGCCGCCGGGCGCCAUGCCUGCAGGUCGACUCUAGAAAACAUG,binding signal,PUM1 PUF domain R3-IWM,4.14 log2 enrichment (interaction score)
same,binding signal,PUM1 PUF domain R3-ACR,4.11 log2 enrichment (interaction score)
